According to PubChem BioAssay (EPA / NIEHS):
A structure can be active in one record and inactive in another. Calls of active or inactive are those of the source. Rule for the calls: active = hit-call score of the fitted dose curve at least 0.9, where 1 is the maximum; inactive = score below 0.9.

Legend:
[1] = APR_HepG2_NuclearSize_72hr: Apredica 72-hour HepG2 Assay for Nuclear Size (AID 2282925); conditions: high-content imaging, actives raise or lower the signal
In short: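 Nuclear size was read by high-content imaging of Hoechst 33342 stain after formaldehyde fixation. Compounds ran 72 h on HepG2 at 0.39 to 200 uM, with final DMSO 0.5% v/v. Curves fitted both directions relative to DMSO control.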

[2] = ATG_CRE_CIS: Attagene CIS-FACTORIAL HepG2 Assay for human cAMP Responsive Element (CRE) binding protein 3 (AID 2282926); conditions: HepG2 CRE cis-reporter, Attagene multiplexed mRNA; actives raise or lower the signal
In short: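 Liver-derived HepG2, transfected with a CRE-containing reporter panel, exposed 24 h; transcript levels sized and quantified by capillary electrophoresis of labelled amplicons; signal changes either way referenced to vehicle.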

[3] = molecular target: CCAAT/enhancer-binding protein beta (Homo sapiens) (UniProt P17676); test: ATG_C_EBP_CIS: Attagene CIS-FACTORIAL HepG2 Assay for human CCAAT/Enhancer Binding Protein (C/EBP) beta (AID 2282927); conditions: HepG2 Attagene cis-factorial transcription factor reporter; actives raise or lower the signal
Sequence of CCAAT/enhancer-binding protein beta (Homo sapiens) (P17676 whole entry, looked up): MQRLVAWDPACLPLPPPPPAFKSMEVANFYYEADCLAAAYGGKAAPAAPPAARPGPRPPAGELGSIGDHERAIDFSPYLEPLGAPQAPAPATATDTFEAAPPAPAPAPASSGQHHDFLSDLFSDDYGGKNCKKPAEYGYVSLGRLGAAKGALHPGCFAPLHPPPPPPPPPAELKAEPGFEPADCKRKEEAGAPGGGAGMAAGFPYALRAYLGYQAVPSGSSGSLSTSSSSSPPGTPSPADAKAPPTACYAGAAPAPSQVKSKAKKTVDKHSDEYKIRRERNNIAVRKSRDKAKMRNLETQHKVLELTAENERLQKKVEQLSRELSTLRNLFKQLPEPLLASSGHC
In short: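 Changes in reporter mRNA, rather than exogenous chimeric receptor activity, reflect native C/EBP signalling in transfected HepG2 cells dosed for 24 h; transcripts are detected by RT-PCR and capillary electrophoresis.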

[4] = ATG_CMV_CIS: Attagene CIS-FACTORIAL HepG2 Assay for human CMV (Internal Marker) (AID 2282928); conditions: HepG2 CMV promoter reporter, transcription factor profiling; actives raise or lower the signal;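 note: endpoint acts as a background internal control marker rather than a target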
In short: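 Reporter transcripts from transfected HepG2 cells are isolated after 24 h of chemical dosing, reverse-transcribed and amplified. Fragments labeled with 6-FAM are cut with HpaI and quantified by capillary electrophoresis; DMSO defines baseline.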

[5] = ATG_DR4_LXR_CIS: Attagene CIS-FACTORIAL HepG2 Assay for human Liver X Receptor (LXR), DR4 submotif (AID 2282929); conditions: HepG2 Attagene DR4 cis-reporter, mRNA transcription; actives raise or lower the signal
In short: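 Total RNA from 24 h-treated, MRTU-transfected HepG2 cells underwent reverse transcription, PCR, fluorescent primer extension and restriction digestion before capillary electrophoresis. Both increases and decreases in reporter signal were fitted against DMSO.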

[6] = molecular target: Aryl hydrocarbon receptor (Homo sapiens) (UniProt P35869); test: ATG_Ahr_CIS: Attagene CIS-FACTORIAL HepG2 Assay for human Aryl Hydrocarbon Receptor (Ahr) (AID 2282930); conditions: HepG2 AhR cis-factorial reporter transcription; actives raise or lower the signal
Sequence of Aryl hydrocarbon receptor (Homo sapiens) (P35869 whole entry, looked up): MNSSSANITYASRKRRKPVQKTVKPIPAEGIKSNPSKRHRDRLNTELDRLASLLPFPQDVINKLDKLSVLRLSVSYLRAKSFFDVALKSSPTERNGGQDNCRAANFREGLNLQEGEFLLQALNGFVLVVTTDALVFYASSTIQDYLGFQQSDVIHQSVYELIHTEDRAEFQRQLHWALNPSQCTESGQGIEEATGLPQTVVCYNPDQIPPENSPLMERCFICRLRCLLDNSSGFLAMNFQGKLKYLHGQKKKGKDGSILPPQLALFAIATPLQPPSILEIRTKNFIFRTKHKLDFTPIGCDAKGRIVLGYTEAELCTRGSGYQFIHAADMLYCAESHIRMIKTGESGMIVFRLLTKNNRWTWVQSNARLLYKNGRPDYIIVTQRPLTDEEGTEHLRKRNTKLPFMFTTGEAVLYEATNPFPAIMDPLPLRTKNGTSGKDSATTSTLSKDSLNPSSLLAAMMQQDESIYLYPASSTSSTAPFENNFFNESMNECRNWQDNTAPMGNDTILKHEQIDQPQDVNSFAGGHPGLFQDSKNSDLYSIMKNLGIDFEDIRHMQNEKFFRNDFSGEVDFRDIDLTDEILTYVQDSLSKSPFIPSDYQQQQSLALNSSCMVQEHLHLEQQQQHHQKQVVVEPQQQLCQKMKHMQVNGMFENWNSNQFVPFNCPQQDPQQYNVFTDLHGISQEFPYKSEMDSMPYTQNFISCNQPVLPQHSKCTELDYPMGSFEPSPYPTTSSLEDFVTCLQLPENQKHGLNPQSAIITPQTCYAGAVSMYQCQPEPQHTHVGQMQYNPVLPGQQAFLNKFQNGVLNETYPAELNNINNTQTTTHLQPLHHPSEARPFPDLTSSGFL
In short: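 HepG2, transient MRTU (cis) transfection, 24 h exposure. RNA → cDNA → PCR → 6-FAM primer extension → HpaI 2 h 37 C → CE. Fit: bidirectional, DMSO baseline.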

[7] = ATG_AP_1_CIS: Attagene CIS-FACTORIAL HepG2 Assay for human Activator Protein 1 (AP-1) (AID 2282931); conditions: HepG2 Attagene cis-factorial AP-1 reporter mRNA; actives raise or lower the signal
In short: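 HepG2, transient cis-reporter transfection; 24 h; readout RT-PCR/CE fluorescence; DMSO baseline, gain and loss fitted.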

[8] = ATG_AP_2_CIS: Attagene CIS-FACTORIAL HepG2 Assay for human Activator Protein 2 (AP-2) (AID 2282932); conditions: HepG2 AP-2 cis-reporter, Attagene transcription factor profiling; actives raise or lower the signal
In short: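 Transiently transfected HepG2 cells are exposed to chemical for 24 h. Reporter transcripts are then measured as fluorescence following RT-PCR and capillary separation, and gain- or loss-of-signal is fitted relative to DMSO.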

[9] = ATG_BRE_CIS: Attagene CIS-FACTORIAL HepG2 Assay for human Bone Morphogenetic Protein (BMP) Response Element (BRE) (AID 2282933); conditions: HepG2 BMP response element reporter, Attagene transcription factor profiling; actives raise or lower the signal
In short: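 HepG2 cells transiently transfected with CIS reporter units (endogenous TF activity, BMP response element), dosed 24 h. Reporter mRNA quantified by RT-PCR, fluorescent labelling and capillary electrophoresis; bidirectional fit vs DMSO baseline.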

[10] = molecular target: Retinoic acid receptor alpha (Homo sapiens) (UniProt P10276); test: ATG_DR5_RAR_CIS: Attagene CIS-FACTORIAL HepG2 Assay for human Retinoic Acid Receptor Alpha (RARE), DR5 submotif (AID 2282934); conditions: HepG2 Attagene cis-factorial RARE DR5 reporter, mRNA; actives raise or lower the signal;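 for AC50: reporter responds to endogenous RAR alpha beta and gamma in HepG2 not RARA alone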
Sequence of Retinoic acid receptor alpha (Homo sapiens) (P10276 whole entry, looked up): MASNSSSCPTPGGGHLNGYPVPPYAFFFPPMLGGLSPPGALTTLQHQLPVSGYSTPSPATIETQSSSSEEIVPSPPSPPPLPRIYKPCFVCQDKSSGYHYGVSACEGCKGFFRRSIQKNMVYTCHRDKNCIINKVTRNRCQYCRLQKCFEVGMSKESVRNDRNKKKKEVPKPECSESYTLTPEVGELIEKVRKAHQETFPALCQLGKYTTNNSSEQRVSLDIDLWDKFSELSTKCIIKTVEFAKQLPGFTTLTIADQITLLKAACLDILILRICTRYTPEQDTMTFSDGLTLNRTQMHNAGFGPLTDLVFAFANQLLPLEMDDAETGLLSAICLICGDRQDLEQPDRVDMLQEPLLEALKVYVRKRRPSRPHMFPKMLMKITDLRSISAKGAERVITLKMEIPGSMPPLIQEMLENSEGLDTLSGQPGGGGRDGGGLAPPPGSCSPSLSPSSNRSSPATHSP
In short: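 HepG2, transient cis-reporter transfection, 24 h exposure. mRNA readout: RT-PCR, FAM label, HpaI cut, capillary electrophoresis. DMSO baseline, gain/loss fitting.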

[11] = molecular target: Transcription factor E2F1 (Homo sapiens) (UniProt Q01094); test: ATG_E2F_CIS: Attagene CIS-FACTORIAL HepG2 Assay for human E2F Transcription Factor 1 (AID 2282935); conditions: HepG2 Attagene cis-reporter, E2F reporter RNA transcripts; actives raise or lower the signal
Sequence of Transcription factor E2F1 (Homo sapiens) (Q01094 whole entry, looked up): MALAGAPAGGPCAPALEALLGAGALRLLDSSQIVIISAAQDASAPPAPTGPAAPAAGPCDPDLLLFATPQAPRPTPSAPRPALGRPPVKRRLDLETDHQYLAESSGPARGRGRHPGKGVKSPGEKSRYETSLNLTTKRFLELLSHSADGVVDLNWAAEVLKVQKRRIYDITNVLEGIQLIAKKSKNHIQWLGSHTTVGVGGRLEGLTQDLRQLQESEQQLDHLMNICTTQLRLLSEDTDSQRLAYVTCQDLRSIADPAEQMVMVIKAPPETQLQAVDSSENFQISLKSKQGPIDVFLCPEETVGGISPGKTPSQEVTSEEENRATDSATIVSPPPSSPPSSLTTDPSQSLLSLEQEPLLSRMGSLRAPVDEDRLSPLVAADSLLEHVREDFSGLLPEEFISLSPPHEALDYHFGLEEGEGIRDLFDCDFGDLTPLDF
In short: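 Fluorescent RT-PCR products, digested with HpaI for 2 h at 37 C, are separated by capillary electrophoresis. Source RNA comes from transfected HepG2 cultures treated for 24 h.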

[12] = ATG_E_Box_CIS: Attagene CIS-FACTORIAL HepG2 Assay for human Enhancer Box (E-box) (AID 2282936); conditions: HepG2 E-box cis-reporter transcription, actives raise or lower the signal
In short: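 Fluorescent reporter fragments separated by capillary electrophoresis gave the signal; mRNA came from HepG2 cells transfected with cis-element reporters and treated 24 h. Curves fitted bidirectionally relative to DMSO controls.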

[13] = ATG_M_61_CIS: Attagene CIS-FACTORIAL HepG2 Assay for M61 Transcription Factor (Internal Marker) (AID 2282937); conditions: HepG2 Attagene CIS-FACTORIAL M61 internal marker reporter; actives raise or lower the signal
In short: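 Transfect HepG2 with MRTUs; dose 24 h; isolate RNA; reverse-transcribe with DNase I treatment; PCR-amplify, FAM-label and cut with HpaI for 2 h at 37 C; resolve by CE. Bidirectional fitting against DMSO.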

[14] = ATG_EGR_CIS: Attagene CIS-FACTORIAL HepG2 Assay for human Early Growth Response 1 (EGR1) (AID 2282938); conditions: HepG2 Attagene CIS-FACTORIAL EGR reporter mRNA; actives raise or lower the signal
In short: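 After a 24 h treatment of transiently transfected HepG2 cells, total RNA was reverse-transcribed and reporter sequences PCR-amplified, labelled and run on capillary electrophoresis. Reporters sit under cis-regulatory promoters sensing endogenous factors.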

[15] = ATG_M_19_CIS: Attagene CIS-FACTORIAL HepG2 Assay for M19 Transcription Factor (Internal Marker) (AID 2282939); conditions: HepG2 Attagene CIS-FACTORIAL M19 internal marker reporter; actives raise or lower the signal
In short: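 HepG2 cells transiently transfected with cis-regulated multiplexed reporter units, dosed 24 h. Reporter mRNA quantified by RT-PCR and capillary electrophoresis; internal background marker fitted bidirectionally versus DMSO.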

[16] = ATG_ERE_CIS: Attagene CIS-FACTORIAL HepG2 Assay for Estrogen Response Element (ERE) (AID 2282940); conditions: HepG2 ERE cis-reporter, Attagene RNA transcript; actives raise or lower the signal
In short: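 HepG2 cells transiently transfected with multiplexed cis-element reporter units, measuring endogenous transcription factor activity; ERE reporter mRNA quantified after 24 h exposure by RT-PCR, fluorescent labelling, HpaI digestion and capillary electrophoresis. Bidirectional change versus DMSO.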

[17] = ATG_Ets_CIS: Attagene CIS-FACTORIAL HepG2 Assay for human Erythroblast Transformation Specific (ETS) (AID 2282941); conditions: HepG2 ETS cis-reporter transcription, actives raise or lower the signal
In short: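 Bidirectional fit versus DMSO of reporter mRNA signal, detected by RT-PCR and capillary electrophoresis in HepG2 cells transiently transfected with cis-element reporters and dosed 24 h.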

[18] = molecular target: Hepatocyte nuclear factor 3-beta (Homo sapiens) (UniProt Q9Y261); test: ATG_FoxA2_CIS: Attagene CIS-FACTORIAL HepG2 Assay for human Forkhead box A2 (FOXA2) (AID 2282942); conditions: HepG2 cis-reporter transcription factor activity, 24 h; actives raise or lower the signal
Sequence of Hepatocyte nuclear factor 3-beta (Homo sapiens) (Q9Y261 whole entry, looked up): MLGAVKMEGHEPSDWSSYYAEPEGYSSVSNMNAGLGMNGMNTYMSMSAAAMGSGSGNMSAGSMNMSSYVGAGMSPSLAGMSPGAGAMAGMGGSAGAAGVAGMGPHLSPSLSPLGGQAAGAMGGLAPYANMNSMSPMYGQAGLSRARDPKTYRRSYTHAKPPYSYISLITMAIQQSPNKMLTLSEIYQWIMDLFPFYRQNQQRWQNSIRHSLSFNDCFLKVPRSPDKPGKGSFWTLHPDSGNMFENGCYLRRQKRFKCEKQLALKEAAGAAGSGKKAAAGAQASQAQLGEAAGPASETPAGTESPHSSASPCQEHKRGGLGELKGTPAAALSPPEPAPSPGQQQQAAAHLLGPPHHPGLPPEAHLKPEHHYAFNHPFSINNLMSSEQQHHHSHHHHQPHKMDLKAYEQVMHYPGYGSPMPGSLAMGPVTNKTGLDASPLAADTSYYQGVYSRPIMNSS
In short: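 24 h dosing of HepG2 bearing cis-reporter constructs; mRNA readout by RT-PCR/CE fluorescence; bidirectional fit, DMSO baseline.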

[19] = ATG_FoxO_CIS: Attagene CIS-FACTORIAL HepG2 Assay for human Forkhead box O (FoxO) (AID 2282943); conditions: HepG2 Attagene cis-reporter, FoxO element, mRNA; actives raise or lower the signal
In short: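 Human hepatoma HepG2 cells carry transiently introduced reporter transcription units controlled by cis promoter elements. Chemical treatment lasted 24 h, and mRNA signal was compared with DMSO.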

[20] = ATG_GATA_CIS: Attagene CIS-FACTORIAL HepG2 Assay for human GATA Binding Protein (AID 2282944); conditions: HepG2 GATA cis-element reporter, Attagene multiplex mRNA; actives raise or lower the signal
In short: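 HepG2 cells transiently transfected with multiplexed cis-element reporter units measure endogenous GATA activity; after 24 h compound exposure, reporter mRNA quantified by RT-PCR and capillary electrophoresis. Changes fitted in both directions vs DMSO.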

Measured: AC50

C#CCN1C(=O)COc2cc(F)c(N3C(=O)C4=C(CCCC4)C3=O)cc21
inactive: [1] | [3] | [4] | [5] | [6] | [7] | [8] | [9] | [10] | [11] | [12] | [13] | [14] | [15] | [16] | [17] | [18] | [19] | [20]
active: [2] 22.4 µM

O=C(O)C(F)(F)C(F)(F)C(F)(F)C(F)(F)C(F)(F)C(F)(F)C(F)(F)F
active: [5] 11.5 µM
inactive: [1] | [2] | [3] | [4] | [5] | [6] | [8] | [9] | [12] | [13] | [14] | [15] | [18] | [19] | [20]

CCc1ccc(C(=O)NN(C(=O)c2cc(C)cc(C)c2)C(C)(C)C)cc1
active: [5] 50 µM | [14] 16.5 µM
inactive: [1] | [2] | [3] | [4] | [6] | [8] | [9] | [10] | [12] | [13] | [15] | [16] | [17] | [18] | [19] | [20]

CC(C)OC(=O)Nc1cccc(Cl)c1
inactive: [1] | [6] | [7] | [8] | [9] | [10] | [11] | [12] | [13] | [15] | [16] | [17] | [18] | [19] | [20]
active: [2] 15.3 µM | [3] 22.5 µM | [4] 34.1 µM | [14] 94.5 µM

Oc1cc(Cl)ccc1Oc1ccc(Cl)cc1Cl
inactive: [1] | [2] | [3] | [4] | [6] | [7] | [8] | [9] | [11] | [12] | [13] | [14] | [15] | [18] | [19] | [20]
active: [1] 36.8 µM | [2] 8.07 µM [middle of 4 runs] | [3] 20.5 µM | [4] 8.95 µM [middle of 5 runs] | [6] 5.97 µM | [7] 8.94 µM [middle of 5 runs] | [8] 20.7 µM | [9] 7.15 µM [middle of 6 runs] | [12] 13.4 µM | [14] 11.3 µM [middle of 4 runs] | [20] 5.97 µM

[2H]C1([2H])[n+]2ccccc2-c2cccc[n+]2C1([2H])[2H]
active: [4] 13.5 µM | [5] 79.9 µM | [12] 78.7 µM
inactive: [1] | [2] | [3] | [6] | [8] | [9] | [10] | [13] | [14] | [15] | [16] | [17] | [18] | [19] | [20]

Clc1ccccc1-c1nnc(-c2ccccc2Cl)nn1
inactive: [1] | [2] | [3] | [4] | [6] | [7] | [8] | [9] | [10] | [11] | [12] | [13] | [14] | [15] | [16] | [18] | [19] | [20]

O=C(O)CCCOc1ccc(Cl)cc1Cl
inactive: [1] | [2] | [3] | [4] | [5] | [6] | [8] | [9] | [10] | [12] | [13] | [14] | [15] | [18] | [19] | [20]

CCC(C)Nc1c([N+](=O)[O-])cc(C(C)(C)C)cc1[N+](=O)[O-] (configuration not stated)
inactive: [1] | [3] | [6] | [8] | [9] | [12] | [13] | [14] | [15] | [17] | [18] | [19] | [20]
active: [2] 7.44 µM | [4] 24.1 µM | [5] 36.4 µM | [10] 6.5 µM | [16] 5.96 µM

O=C1c2ccccc2C(=O)N1SC(Cl)(Cl)Cl
inactive: [1] | [2] | [3] | [4] | [5] | [6] | [8] | [9] | [10] | [11] | [12] | [13] | [14] | [15] | [16] | [18] | [19] | [20]

CC(C)(C)C(O)/C(=C\c1ccc(Cl)cc1Cl)n1cncn1 (configuration not stated)
inactive: [1] | [2] | [3] | [4] | [6] | [7] | [8] | [9] | [10] | [11] | [12] | [13] | [14] | [15] | [16] | [17] | [18] | [19] | [20]
